Screen size: about 340,000 compounds; about 2,100 (0.62%) were called active. Only a sample is shown. Measured potencies and affinities stand elsewhere. A number with no mark means an inactive call.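 Rule for the calls: active = first-screen hits whose inhibition reached a set limit at any dose in the follow-up dose series; inconclusive = inhibition above the set first-screen limit but never retested; inactive = the rest.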

Chain of Rac GTPase-activating protein 1 (Homo sapiens) (Q9H0H5 whole entry, looked up): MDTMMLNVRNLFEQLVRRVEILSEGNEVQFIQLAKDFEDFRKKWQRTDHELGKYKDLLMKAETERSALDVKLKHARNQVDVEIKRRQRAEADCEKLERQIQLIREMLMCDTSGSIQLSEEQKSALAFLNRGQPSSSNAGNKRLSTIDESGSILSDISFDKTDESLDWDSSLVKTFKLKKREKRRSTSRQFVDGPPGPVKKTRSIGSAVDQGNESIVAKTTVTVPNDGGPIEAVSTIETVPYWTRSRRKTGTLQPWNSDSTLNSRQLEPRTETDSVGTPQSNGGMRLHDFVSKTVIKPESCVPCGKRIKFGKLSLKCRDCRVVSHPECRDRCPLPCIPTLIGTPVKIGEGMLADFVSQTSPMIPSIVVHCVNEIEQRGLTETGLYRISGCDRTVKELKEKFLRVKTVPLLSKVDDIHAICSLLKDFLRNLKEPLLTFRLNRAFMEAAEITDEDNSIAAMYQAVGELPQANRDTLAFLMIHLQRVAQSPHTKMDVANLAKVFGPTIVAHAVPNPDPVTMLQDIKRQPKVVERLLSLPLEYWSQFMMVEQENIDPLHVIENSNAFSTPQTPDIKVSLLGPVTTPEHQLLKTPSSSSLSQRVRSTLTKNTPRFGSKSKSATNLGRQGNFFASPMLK

The test concerns the target Rac GTPase-activating protein 1 (Homo sapiens) (UniProt Q9H0H5). As to the kind of experiment: MgcRacGAP GTPase-activating activity inhibitors, confirmation, biochemical, ADP Hunter fluorescence, primary and confirmatory (AID 624330).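 Note: fluorescence reports GDP produced by GAP-driven GTP hydrolysis.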 The conditions noted are these: MgcRacGAP-stimulated Rac1 GTP hydrolysis, at 30 µM, hits give high values, GST-tagged Rac1 F28L mutant substrate.
Usually inhibition stands for the change of the read-out against control, counted positive when it falls. With `O=[N+]([O-])c1ccccc1Nc1ccccc1[N+](=O)[O-]`, the inhibition was -9.22%.

Turning to `Nc1ccc(Nc2ccc([N+](=O)[O-])cc2[N+](=O)[O-])cc1`, the inhibition was 25.4%. The figure for `Nc1cc([N+](=O)[O-])ccc1Nc1ccccc1` is 15.2%. `O=[N+]([O-])c1ccccc1Nc1ccccc1`: the inhibition is 5.61%. The figure for `CCCCOc1ccccc1N1CCN(CCCN2C(=O)C3CCCN3C2=O)CC1` (configuration not stated) is 9.54%; for `Cc1c2cnn(CC(=O)NCCCN3CCCCC3C)c(=O)c2c(C)n1Cc1ccccc1` (configuration not stated) it is 8.86%; for `O=C1CCc2ccccc2N1` it is 3.09%.

For the compound `Clc1ccc2c(c1)Nc1ccccc1CC2`, the inhibition is 9.56%. For `CCn1c(COc2ccc(=O)n(-c3ccccc3)n2)nnc1SC`, the inhibition was 7.04%.

`COc1cccc2c1C(=O)c1c(O)c3c(c(O)c1C2=O)CC(O)(C(=O)CO)CC3OC1CC(N(C)C)C(O)C(C)O1` (configuration not stated): the inhibition is 20.6%. With `CCCCC(=O)OCC(=O)C1(O)Cc2c(O)c3c(c(O)c2C(OC2CC(NC(=O)C(F)(F)F)C(O)C(C)O2)C1)C(=O)c1c(OC)cccc1C3=O` (configuration not stated), the inhibition is 6.09%. With `COc1cccc2c1C(=O)c1c(O)c3c(c(O)c1C2=O)CC(O)(C(C)=O)CC3OC1CC(N(C)C)C(O)C(C)O1` (configuration not stated), the inhibition is 16.8%. Take `C/C(=N\NC(=O)c1ccc(Cl)c(Cl)c1)c1cccc(NC(=O)C(C)C)c1`: the inhibition is 10%. For the compound `COc1cccc2c1C(=O)c1c(O)c3c(c(O)c1C2=O)C[C@](O)(C(C)=O)C[C@H]3O[C@@H]1C[C@@H](N)[C@@H](O)[C@@H](C)O1`, the inhibition was 21.3%. Turning to `COc1cccc2c1C(=O)c1c(O)c3c(c(O)c1C2=O)CC(O)(C(C)=O)CC3OC1CC(O)C(O)C(C)O1` (configuration not stated), the inhibition is 11.6%. To `CCCn1c2c(c(O)c(C(=O)NCc3ccccc3)c1=O)CCCC2` belongs 0.77%.

On to `COCCCN(C(=O)CSCC(=O)Nc1ccc(C)cc1)c1c(N)n(Cc2ccccc2)c(=O)[nH]c1=O`, for which the inhibition was 8.76%. With `COc1cc(NC(=O)CN2C(=O)NC(CC(C)C)C2=O)cc(OC)c1OC` (configuration not stated), the inhibition is 6.04%. For `CC1(C)C(=O)Nc2ccccc2N1C(=O)CN1C(=O)NC(CCc2ccccc2)C1=O` (configuration not stated), the inhibition was 2.92%. Consider `Cc1cc(C)cc(NC(=O)COC(=O)CCCNC(=O)c2ccc(Cl)cc2)c1`, for which the inhibition is 3.85%. Consider `COc1ccc(CCNC(=O)c2ccc(N3CCCC3=O)cc2)cc1OC`, for which the inhibition is 12.5%. The figure for `COc1ccc(-c2nnn(CC(=O)N(CC(=O)NCCC(C)C)c3ccccc3)n2)cc1OC` is 1.41%. Turning to `COc1ccc(-c2[nH]ncc2-c2ccc(Cl)cc2)c(O)c1`, the inhibition is 11.8%. In the case of `Oc1ccc(-c2[nH]ncc2-c2ccc(Br)cc2)c(O)c1`, the inhibition is 26.8%. Take `CC(C)(C)c1ccc(C(=O)N/C(=C\c2ccco2)C(=O)Nc2ccccc2C(=O)O)cc1`: the inhibition is 7.9%. `C[C@H](NC(=O)C1CCN(S(=O)(=O)c2ccccc2)CC1)C(=O)NC1CC1`: the inhibition was 4.17%. The figure for `O=C(NCc1ccc2c(c1)OCO2)c1cc(-c2ccccc2)c(N2CCOCC2)s1` is 11.5%. As for `COc1ccc(N2CCN(C(=O)C3=NNC(=O)CC3)CC2)cc1`, the inhibition was 4.93%. In the case of `COc1ccc(C(=O)C2CCCN(C(=O)CCC3=NNC(=O)CC3)C2)c(C)c1` (configuration not stated), the inhibition is -12.3%. Take `O=C1CCC(C(=O)N2CCCC(Nc3ccc(F)cc3)C2)=NN1` (configuration not stated): the inhibition was 13.7%. For the compound `Cc1ccc(NC2CCCN(C(=O)CCC3=NNC(=O)CC3)C2)cc1C` (configuration not stated), the inhibition is 11.1%. Take `O=C(O)c1ccc(S(=O)(=O)N(Cc2ccc(F)cc2)C2CCCCC2)cc1`: the inhibition was 7.41%.

Consider `O=C(Nc1ccc(N2CCOCC2)nc1)c1ccc(F)cc1`, for which the inhibition is 3.12%.

Consider `COc1ccc2cc(/C=N/NC(=O)c3c(Cl)cnn3C)c(Cl)nc2c1`, for which the inhibition is 3.85%. Regarding `COc1ccc(/C=N/Nc2ncnc(Cl)c2N)cc1OC`, the inhibition is 9.22%.

As for `Nc1c(Cl)ncnc1N/N=C/c1cccnc1`, the inhibition was -0.02%. Consider `Nc1c(Cl)ncnc1N/N=C/c1cccc(O)c1`, for which the inhibition was -2.65%. The figure for `Cc1ccc(CCNc2ncnc(Cl)c2N)cc1` is 6.24%; for `Clc1ccc(/C=N/Nc2ncnc3nc[nH]c23)cc1` it is 19.8%; for `Cc1ccc(/C=N/Nc2ncnc3nc[nH]c23)cc1` it is 11.9%. To `Nc1c(Cl)ncnc1NCCO` belongs 12.3%; to `COc1cccc(/C=N/Nc2ncnc(Cl)c2N)c1O`, 7.43%. As to `CC1CCc2cc(F)ccc2N1C(=O)CN1C(=O)c2ccccc2C1=O` (configuration not stated), the inhibition is 7.46%. On to `FC(F)(F)c1ccncc1-c1nnc(C2CCCCC2)o1`, for which the inhibition was 12.4%. The figure for `CCCC(c1nnnn1Cc1ccc(OC)cc1)N1CCC(C(N)=O)CC1` (configuration not stated) is 3.71%.

Regarding `CC12CC(NC(=O)N1c1cccc(C(=O)N3CCN(c4ccccc4F)CC3)c1)c1ccccc1O2` (configuration not stated), the inhibition is 4.9%. Consider `COC(=O)c1ccc(/C=N/NC(=O)C2CC(=O)N(c3ccc(OC)cc3)C2)cc1` (configuration not stated), for which the inhibition is -2.9%.

For `CN(CC(=O)Nc1ccccc1C(F)(F)F)C(=O)CN1C(=O)C2CCCCC2C1=O` (configuration not stated), the inhibition is 8.57%. To `COc1cccc2sc3cc(NCc4ccc5c(c4)OCO5)ccc3c(=O)c12` belongs 3.16%; to `CCN(CC)C(=O)C1=C(C)N(Cc2ccc(F)cc2)C(=O)C(CC(=O)NCc2ccco2)C1` (configuration not stated), 13.8%.

Turning to `CCn1cnc2cc(NCc3ccc(Cl)cc3)ccc21`, the inhibition is 20%. To `CCn1cnc2cc(NCc3ccc(C)cc3)ccc21` belongs 25.6%; to `COc1cc(NC(=S)N2CCCCC2C)cc(OC)c1OC` (configuration not stated), 12.9%. The figure for `CC(C)(C#CC(O)(c1ccccc1)c1ccccc1)N1CCCC1` is 11.3%.

With `C[C@H]1CN(S(=O)C(C)(C)C)[C@@H](CCO)/C1=C\CCO` (some centres not stated), the inhibition is 5.48%.

Regarding `C=CCNC(=O)CC(=O)N/N=C/c1ccccc1F`, the inhibition is -1.62%.

Consider `Cc1cccc(N2CC(C(=O)Nc3cccc(S(=O)(=O)N4CCCCC4)c3)CC2=O)c1C` (configuration not stated), for which the inhibition was 5.62%. For `CCOc1ccccc1OCCCOc1ccc(C)cc1Cl`, the inhibition is 12%. Consider `CCCCn1c(C)nc2c(=O)n(C)c(=O)[nH]c21`, for which the inhibition was 4.63%. Take `CCn1c(=O)n(C)c2c(=O)n(C)c(=O)n(C)c21`: the inhibition is -0.22%. With `Cn1c(=O)c2nc(SCc3ccccc3)n(C)c2n(C)c1=O`, the inhibition is 6.08%. With `CCOC(=O)c1nc2c(=O)n(C)c(=O)n(C)c2n(C)c1=O`, the inhibition is 0.79%. Consider `CCCCn1c(Cl)nc2c1c(=O)n(C)c(=O)n2C`, for which the inhibition is 9.62%. As to `CNc1nc2c(c(=O)n(C)c(=O)n2C)n1Cc1ccccc1`, the inhibition was -6.26%. `CCCn1nc(C(=O)NNC(=O)CCCOc2ccc(OC)cc2)c2ccccc2c1=O`: the inhibition was 1.29%. To `Cc1nc(N2CCCCC2)c2sc(=S)n(C)c2n1` belongs 5.47%; to `CCOc1ccc(C(=O)NCCc2ccc3c(c2)OCCO3)cc1`, 6.99%; to `O=C(Nc1cc(C(F)(F)F)ccc1N1CCOCC1)c1ccc(F)cc1`, 9.9%.

Take `CS(=O)(=O)c1nc(S(=O)(=O)c2ccc(Cl)cc2)c(N2CCCCC2)s1`: the inhibition was 5.12%.

Turning to `COCCCNC(=O)C1CCC(CNS(=O)(=O)c2ccc(Cl)cc2)CC1` (configuration not stated), the inhibition was -9.18%. For `O=C(COc1ccc2c3c(c(=O)oc2c1)CCC3)NCCCN1CCCC1=O`, the inhibition was 9.27%. As for `CC(C)=CCC/C(C)=C/CNC(=O)CC1C[C@H](C(=O)N2CCOCC2)[C@@]2(C)c3[nH]c4ccccc4c3CCN2C1=O` (some centres not stated), the inhibition is 7.27%.

On to `COc1ccc(-c2ccccc2[C@H]2[C@@H]3C=CC[C@@H](C)[C@@H]3C(=O)N2Cc2ccccc2)cc1`, for which the inhibition is 5.83%. The figure for `C/C(=N\Nc1nc(-c2cc(C)ccc2C)cs1)c1cc2ccccc2oc1=O` is 6.23%. Take `COC(=O)c1cccc(C(=O)N2CCCC(Nc3ccc4c(c3)OCCO4)C2)c1` (configuration not stated): the inhibition is 29.2%.

As to `Cc1cc(C)c(C(=O)N2CCCC(Nc3ccc(F)cc3)C2)o1` (configuration not stated), the inhibition is 1.75%. To `COc1ccc(C(=O)C2CCCN(C(=O)c3ccc(CSC)o3)C2)cc1F` (configuration not stated) belongs 5.42%; to `Cc1ccc(NC2CCCN(C(=O)c3ccccc3N3CCOCC3)C2)cc1C` (configuration not stated), 0.36%.

In the case of `O=C(c1cc(Cl)ccc1F)N1CCCC(Nc2ccc3c(c2)OCCO3)C1` (configuration not stated), the inhibition is 30.3%. As for `O=C(c1ccccc1N1CCOCC1)N1CCCC(Nc2ccc(F)cc2)C1` (configuration not stated), the inhibition was 9.71%. To `Cc1cc(C)c(C(=O)N2CCCC(Nc3ccc(C)c(C)c3)C2)o1` (configuration not stated) belongs -18%; to `CSCc1ccc(C(=O)N2CCCC(Nc3ccc(F)cc3)C2)o1` (configuration not stated), 7.33%. With `O=S(=O)(c1ccccc1)c1nc(-c2ccccc2)oc1N1CCOCC1`, the inhibition is 6.03%. Consider `Cc1nnc(SCc2ccccc2)n1N`, for which the inhibition was -3.52%.

`O=C(O)c1ccc(/C=N/O)cc1`: the inhibition is 1.83%. The figure for `CC(C)(C)NC(=O)C(c1ccccc1)N(C(=O)CNC(=O)c1cccs1)c1cccnc1` (configuration not stated) is 4.59%; for `COc1ccc(C=O)cc1Cn1c(=O)n(CCC(=O)NCc2ccco2)c(=O)c2sccc21` it is 8.39%; for `Cc1cccc(C(=O)Nc2cccc(C(=O)N/N=C/c3cccc(C)n3)c2)c1` it is 13.9%.

In the case of `CSc1cc(SC)ncn1`, the inhibition is 1.8%. Turning to `CC(C)(CN1CCOCC1)NS(=O)(=O)c1ccccc1`, the inhibition was 1.36%. Regarding `CCN(CC(=O)Nc1cccc(F)c1)Cc1nc2ccccc2c(=O)[nH]1`, the inhibition is -2.26%. Turning to `CN(C)C(/C=C/Nc1ccc(C#N)cc1)=C(C#N)C#N`, the inhibition was 4.16%.
